Assay outcomes as filed in PubChem BioAssay.
Only some compounds are listed: those with a hit (about 4.1% of all), similar ones and a draw of the others.
DAX1 inh-1 – inhibits human nuclear receptor DAX1. inhibition, % at 6.75 µM. HEK293 Gal4-DAX1 luciferase reporter, luminescence. 0.99% of 340,000 active;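 active means inhibition above the mean over all tested compounds plus 3 SD, cut at about 4.2% in these data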;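 further: 0% = DAX1-transfected cells with DMSO and 100% = empty-vector control cells with DMSO; inhibition shows as a rise in luminescence from relieved DAX1 repression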
Target sequence (P51843 207-470 limits assumed): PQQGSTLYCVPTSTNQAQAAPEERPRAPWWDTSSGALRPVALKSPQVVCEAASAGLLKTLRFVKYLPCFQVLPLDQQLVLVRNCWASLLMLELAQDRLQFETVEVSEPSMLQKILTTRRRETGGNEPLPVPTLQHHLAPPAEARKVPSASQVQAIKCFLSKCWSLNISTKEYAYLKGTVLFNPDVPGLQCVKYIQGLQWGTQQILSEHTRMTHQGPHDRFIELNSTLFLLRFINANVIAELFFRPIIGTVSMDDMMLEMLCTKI
hcDAF-12 act – H. contortus DAF-12 activation, primary screen | HEK293 hcDAF-12 lit1-tk-luc reporter, luminescence; 0% DMSO, 100% Δ7-dafachronic acid | activation, % at 6.8 µM | 1.4% of 370,000 active | AID 652067;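 active means activation above the mean of all tested compounds plus 3 SD, cut at about 5.5% in these data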;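 further: 100% = response to 3 µM Δ7-dafachronic acid high control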
DAX1 inh-2 – inhibitors of DAX1 repression of SF-1 activated StAR promoter; AID 652010; 1.1% of 370,000 active; inhibition, % at 6.8 µM; HEK293T StAR-luciferase reporter, SF-1/DAX-1 repression relief;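 active means inhibition above the mean over all tested compounds plus 3 SD, cut at about 3.6% in these data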;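 further: 0% = DAX-1 cells with DMSO and 100% = cells lacking DAX-1 with DMSO; higher inhibition means more luminescence from relief of DAX-1 repression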
ssDAF12 agonist – activates DAF-12 receptor from parasite S. stercoralis; activation, % at 6.8 µM; 1% of 370,000 active; HEK293 ssDAF-12/GRIP1 lit1-tk-luc reporter, luminescence; % of 3 µM dafachronic acid response;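 active means activation above the mean over all tested compounds plus 3 SD, cut at about 0.9% in these data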;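 further: 0% = DMSO-only wells and 100% = 3 µM delta7-dafachronic acid wells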
hgDAF-12 ag – activates the H. glycines DAF-12 receptor ligand-binding domain; HEK293 GAL4-hgDAF12 UAS-luciferase reporter, agonist luminescence; normalized to butyrate control; activation, % at 6.8 µM; 1.8% of 370,000 active;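 active means activation above a cutoff set at the mean of all screened compounds plus 3 SD, cut at about 10% in these data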;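 further: 0% = DMSO wells and 100% = sodium butyrate wells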
* = called active by the depositor; / = no result shown.

SMILES	DAX1 inh-1	hcDAF-12 act	DAX1 inh-2	ssDAF12 agonist	hgDAF-12 ag
CC1(C)Cc2nc3sc(C(=O)NCCCO)c(N)c3cc2CO1	6.5*	4.5	0.0	0.4	2.5
O=C(Nc1ccc2c(c1)OCCO2)c1cnc2n(c1=O)CCS2	1.5	4.0	3.7*	-0.6	8.8
Cc1ccc(-n2[nH]c(C)c(C=NC34CN5CN(CN(C5)C3)C4)c2=O)cc1C	2.1	-1.1	1.2	-1.3	1.3
COc1ccc(/C=N/NC(=O)c2cccc(NC(C)=O)c2)c(OC)c1	-0.2	0.5	-0.7	-1.1	4.0
N#C/C(=C\c1ccc(-c2cccc([N+](=O)[O-])c2)o1)c1nnc(N2CCOCC2)n1-c1ccccc1	/	2.4	-1.1	-2.2	-3.4
Cc1noc(C)c1NC(=O)Nc1ccc2c(c1)C(=O)N([C@H](C)CO)C[C@H](C)[C@@H](CN(C)S(=O)(=O)c1ccc(Cl)cc1)OCCCC[C@@H](C)O2	6.1*	-0.8	0.2	-0.7	-2.0
O=C1CC(=O)N(c2cccc(F)c2)N1	6.0*	-0.6	0.5	-0.4	0.8
Cc1ccc([C@@H]2CC=C(C(=O)O)[C@H](c3cccc(F)c3)N2S(=O)(=O)c2ccccc2C)cc1	0.7	0.8	0.5	-0.4	-0.7
O=C(NNC(=O)c1cc(Cl)nc2ccccc12)c1ccccc1F	-1.9	2.3	0.8	1.1*	-0.9
N=c1n(CCN2CCCCC2)c2ccccc2n1CC(O)c1ccco1 (stereo unspecified)	5.1*	1.9	1.1	-1.5	-0.3
CC(c1ccco1)N(C(=O)C12CC3(C)CC(C)(CC(C)(C3)C1)C2)c1ccccn1 (stereo unspecified)	5.4*	-1.5	-0.3	-1.3	0.3
COc1ccc(Cn2cc(CN3CC(N4CCCC4)CS3(=O)=O)nn2)cc1 (stereo unspecified)	/	-0.2	4.4*	-0.2	1.6
Cc1noc(C)c1NC(=O)N(C)C[C@H]1OCc2cn(nn2)CCCC(=O)N([C@@H](C)CO)C[C@@H]1C	2.5	0.7	0.6	-1.0	5.8
COc1ccc(N=C2C(=Nc3ccc(OC)cc3)N(c3ccc(OC)cc3)C(=S)N2C(=O)c2ccc(OC)cc2)cc1	0.6	1.7	1.1	-1.5	3.4
O=C(COC(=O)CNS(=O)(=O)c1ccc(Br)cc1Cl)NCCc1ccccc1	-0.3	2.3	-4.0	1.4*	2.0
O=C(CN1C(=O)NC(Cc2ccccc2)C1=O)Nc1ccc(F)cc1 (stereo unspecified)	4.5*	-1.9	0.3	-1.2	-0.2
COc1cccc(-c2coc3cc4oc(=O)c(CCC(=O)O)c(C)c4cc23)c1	-0.2	5.8*	-0.1	0.1	-0.8
C=CCn1c(COc2ccccc2)nnc1SCc1ccc(C#N)cc1	0.0	-0.5	-0.8	-1.1	-0.4
CC[C@H](C)[C@H]1CNC(=S)N1CC1CCN(CCC(C)C)CC1	-0.2	0.0	0.7	-1.2	0.0
CCOc1cccc2sc(N(CCN(CC)CC)C(=O)c3ccc(S(=O)(=O)N4CCCCC4)cc3)nc12	-0.6	-0.5	-0.5	2.0*	-0.3
COC(=O)Cc1[nH]c(=O)[nH]c1C(=O)OC	4.6*	-0.7	0.0	-1.6	6.2
CCC1COC(c2cccn2Cc2ccccc2Cl)=N1 (stereo unspecified)	5.9*	1.1	0.2	-1.4	3.5
OCCC1CCCCN1CC(O)COCc1ccc(Cl)cc1 (stereo unspecified)	-0.5	0.4	-0.5	-0.9	0.0
Cc1cccc(C)c1NC(=O)CNC(=O)c1cnccn1	0.8	0.1	0.5	-1.2	0.8
O=C(NCCSc1ccccc1)c1ccccc1	2.7	4.8	3.3	0.2	11.6*
SMILES	DAX1 inh-1	hcDAF-12 act	DAX1 inh-2	ssDAF12 agonist	hgDAF-12 ag
COc1ccc(-c2nnc(SCC(=O)NC3CC3)o2)c(OC)c1	-0.7	0.6	4.3*	-0.8	2.3
Cc1cc2nc(-c3cccc(Br)c3)c(CC3CCCCC3)n2c(C)c1Br	/	2.2	1.0	1.6*	2.3
Cc1c(C(=O)OCc2ccc(F)cc2)sc2nc3n(c(=O)c12)CCC3	0.9	-0.2	-1.3	-0.8	-4.0
Cc1cccc(C(=O)Nc2cccc(OC(=O)c3cccc(C)c3)c2)c1	2.2	3.9	1.2	-0.1	12.5*
CCCCNC(=O)Cn1cnc([N+](=O)[O-])n1	4.8*	0.1	-0.5	-1.4	-1.6
COC(=O)C[C@H]1CC[C@H]2[C@H](COc3ccc(NC(=O)Cc4cccs4)cc3C(=O)N2C)O1	/	-1.8	1.2	-0.5	-0.8
Cc1cccc(NC(=S)N/N=C/c2cccc(O)c2)c1C	-2.9	-2.0	-2.4	-2.1	2.2
Fc1ccccc1N1CCN(C2CCN(Cc3c[nH]c4ccccc34)CC2)CC1	-0.2	3.4	-0.5	1.3*	0.6
CCC(C)(C(=O)NC1CCCCC1)N(C)C(=O)c1ccccn1 (stereo unspecified)	0.1	6.1*	-0.1	-0.7	2.2
COc1ccc(C(=O)OCC(=O)NC(C)CCc2ccccc2)c(OC)c1 (stereo unspecified)	-0.8	-0.9	-0.3	-1.6	0.8
O=C(NC(=S)N1CCN(c2ccccc2)CC1)c1ccccc1	0.0	-1.8	-1.3	-1.4	0.5
Cc1ccc(NC(=O)C(C)OC(=O)c2n[nH]c3ccccc23)cc1 (stereo unspecified)	1.5	0.1	0.8	-0.6	8.5
COc1ccc(O)c(-c2cc(-c3cccc(Br)c3)n[nH]2)c1	0.4	3.2	0.3	0.0	5.9
O=C(Nc1c(F)cc(F)cc1Br)c1cc(S(=O)(=O)N2CCN(c3ccccn3)CC2)ccc1F	4.7*	-2.7	-2.1	-2.1	-1.4
CCCCN(C)CCNC(=O)c1ccc(Cn2c(=S)[nH]c3ccc(Br)cc3c2=O)cc1	-0.1	-0.1	4.0*	-1.3	0.0
Cn1c(NNC(=O)CCC2CCCCC2)cc(=O)n(C)c1=O	0.8	0.1	-0.8	-1.0	2.5
Cc1ccccc1NC(=O)COC(=O)/C=C/c1cn(-c2ccccc2)nc1-c1cccnc1	0.3	0.3	-0.4	1.1*	-0.4
CC(=O)NNc1nc(-c2ccc(NC(C)=O)cc2)cs1	-1.0	1.3	0.9	-1.3	0.0
O=C1NC[C@@H](CCCCN2C[C@H](Cc3ccccc3)N(CCc3ccccc3)C(=O)C2=O)N(Cc2ccccc2)C1=O	/	-1.1	-0.8	-0.9	-1.1
CCCc1cc(C(=O)NC2CCCCC2)no1	1.0	1.9	1.8	0.5	12.8*
Cc1ccc(NC(=O)COC(=O)C2(C)CC2(Cl)Cl)cc1S(=O)(=O)N1CCOCC1 (stereo unspecified)	-1.6	-1.6	0.1	-1.2	0.2
O=C(O)CCCC(=O)Nc1ccc(Oc2ncnc3cc(Cl)ccc23)nc1	5.9*	0.3	0.1	-1.6	-2.1
C=CCOC(=O)/C(=C/c1cccc2ccccc12)NC(=O)c1ccccc1	4.3*	-0.2	0.0	-1.1	2.8
C[C@H]1[C@@H](OC(=O)NCCc2c[nH]c3ccccc23)CC[C@@]23CCCN2C(=O)CCC[C@@H]13	/	-1.1	/	-2.1	-3.8
Cc1ccc(NC(=O)CSc2nccn2C)cc1F	1.1	1.7	4.4*	-0.5	2.8
Cc1cc(C(F)(F)F)nn1CC(=O)Nc1ccc2c(c1)OCO2	-0.5	-2.9	-1.9	-0.8	-1.5
O=C(CSC1=NCCS1)Nc1nc2ccccc2s1	0.7	1.3	0.0	1.2*	4.3
Cc1occc1C(=O)NC1CCCCCC1	-0.2	0.8	1.0	-0.5	1.7
